Data on five molecules can be found in PubChem BioAssay.

Assay [1] in a line: rapamycin-like changes in RPL19A-GFP expression – cell-based, S. cerevisiae, multiplex flow cytometry, primary screen (AID 1862).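 Note: lower values mimic rapamycin by blocking the RPL19A rise seen in DMSO cells.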 As to conditions: S. cerevisiae RPL19A-GFP strain, flow cytometry fluorescence, 3 h; at 10 µM; stronger effect = lower value. On the technique in general: In flow cytometry, cells or beads pass a laser one at a time.
The nature of assay [2]: TOR pathway GLN3 branch reporter MEP2-GFP changes – S. cerevisiae, multiplex flow cytometry, primary screen (AID 1867;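 active = GFP response, as percent of the DMSO control, above the screen-wide mean plus 3 SD, about 139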;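 note: median GFP channel fluorescence of barcode-gated MEP2-GFP cells measured by flow cytometry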). To be noted: S. cerevisiae MEP2-GFP strain, 3 h, at 10 µM, stronger effect = higher value, 100% means same as DMSO wells.
A short description of assay [3]: TOR pathway RTG branch CIT2 reporter changes – S. cerevisiae, GFP fusion, multiplex flow cytometry, primary screen (AID 1870;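 active = percent response above a set limit, the screen-wide mean plus 3 SD, cut at about 130% in these data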;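 note: barcoded CIT2-GFP strain pooled with four other GFP strains with rapamycin as positive control; median GFP fluorescence per well over plate mean of DMSO wells so 100% = DMSO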). To be noted: S. cerevisiae CIT2-GFP expression, 3 h, at 10 µM, stronger effect = higher value.
A short description of assay [4]: TOR pathway LAP4-GFP level changes – S. cerevisiae, multiplex flow cytometry, primary screen (AID 1873;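 active = GFP signal, as percent of the solvent control, above the screen mean plus 3 SD, about 149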). As to conditions: S. cerevisiae LAP4-GFP expression, 3 h, at 10 µM, stronger effect = higher value.
Assay [5] can be described thus: yeast AGP1-GFP level changes, GLN3 branch – cell-based, multiplex flow cytometry, S. cerevisiae, primary screen (AID 1887;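 active = GFP signal above the screen-wide mean plus 3 SD, that is over about 124.5% of the solvent control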;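 note: AGP1-GFP fusion strain of S. cerevisiae within a five-strain barcoded multiplex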). To be noted: 3 h, at 10 µM, stronger effect = higher value.
The nature of assay [6]: reduced mouse 2C T cell binding to pMHC/ICAM-1 vesicles – MLPCN validation set, flow cytometry, LFA-1/ICAM-1 modulator project, pilot screen (AID 2523;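 active = response below a set limit, under 55% cells CD8-positive and vesicle-bound, and CD8 cells' 90th-percentile brightness under 279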;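 for vesicle binding response: mean PE anti-B7-1 fluorescence of CD8+ cells relative to row control; 100% = QL9-loaded vesicles with DMSO vehicle in the same plate row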). As to conditions: 2C mouse CD8+ T cells, at 7 µM, stronger effect = lower value; double positive events: measured here: CD8+/vesicle+ event percentage.
Assay [7] has as its target Integrin beta-1 (Homo sapiens) + Integrin alpha-4 (Homo sapiens) (UniProt P13612+P05556). Kind of assay: alpha4beta1 integrin LIBS antibody binding reduction – U937 cells, HUTS-21 mAb, flow cytometry, validation set, VLA-4 allosteric modulator project, pilot screen (AID 2674;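 active = inhibition above 50%, about 3 SD of the validation set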;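 note: antibody binding induced by the VLA-4 ligand LDV present at three times its Kd; 0% = LDV ligand with antibody and no compound and 100% = antibody without LDV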). As to conditions: HUTS-21 LIBS mAb binding, at 6.7 µM, stronger effect = higher value, binding induced by LDV ligand.

A short description of assay [8]: calorie-restriction mimetic ROS inhibitors, yeast – validation compound set, pilot screen (AID 2706;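 active = superoxide response below 65% of plate, a cut near 3 SD across the whole screen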;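 note: yeast exposed to compound for one week at 30 degrees C before staining; 100% = mean of all compound wells on the same plate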). To be noted: S. cerevisiae aging, superoxide DHE fluorescence; at 10 µM, stronger effect = lower value.
The target in assay [9] is Beta-adrenergic receptor kinase 1 (Homo sapiens) (UniProt P25098). Kind of assay: GRK2 binders displacing RNA aptamer, biochemical, validation, human GRK2, bead flow cytometry (AID 488806;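 active = aptamer binding inhibition above 30%, about 3 SD of noise from non-fluorescent compounds; inactive = inhibition at or below 30%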). To be noted: bead-bound GRK2, FAM-aptamer displacement, at 10 µM, stronger effect = higher value.
The target of assay [10] is AP-2 complex subunit beta (Homo sapiens) (UniProt P63010). The assay is described as follows: beta-arrestin/AP2 interaction blockers – biochemical, validation set, GST-AP2 beads, flow cytometry, pilot screen (AID 504541;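 active = inhibition above 54%, about 3 SD of non-fluorescent compounds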;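 note: AP2 carries R879A mutation and is captured from E. coli lysate; bead-bound FITC arrestin peptide fluorescence measuring arrestin peptide binding to AP2; 0% = DMSO wells and 100% = excess unlabeled arrestin peptide control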). As to conditions: FITC arrestin peptide, at 10 µM, stronger effect = higher value, AP2 beta2 appendage fragment, R879A mutant.
The nature of assay [11]: cytosolic pH regulators acting via V-ATPase – S. cerevisiae, pHLuorin, HTS validation (AID 504600; in the data active = response above about 15%;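 note: plate controls were DMSO for no effect and reference compound for full effect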). To be noted: V-ATPase proton transport, at 10 µM, stronger effect = higher value.
Assay [12] has as its system anti-desmoglein-3 scFv antibody binding to human DSG3. Kind of assay: blockers of pathogenic pemphigus antibody–desmoglein-3 binding – biochemical, validation compound set, bead-based, flow cytometry, pilot screen (AID 588368;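 active = binding below the plate cutoff, the plate median minus 3 SD, with a reading above zero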;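 note: signal is the median channel fluorescence of bead-bound GFP antibody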). As to conditions: Protein G beads, DSG3-Fc, scFv-GFP binding, at 10 µM, stronger effect = lower value.
Assay [13] in a line: Nile Red efflux blockade in pump-expressing yeast – validation compound set, multiplex, phenotypic, pilot screen (AID 588506;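 active = efflux inhibition above 0.42, the validation set average plus 4 SD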;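 note: Nile Red retained in cells so higher fluorescence means more efflux inhibition; 0 = negative control wells and 1 = enniatin B 25 µM full block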). To be noted: S. cerevisiae pump-expressing triplex, Nile Red efflux flow cytometry; at 10 µM; stronger effect = higher value; the pumps come from Candida albicans.
Assay [14] has as its target ATP-binding cassette sub-family B member 6 (Homo sapiens) (UniProt Q9NP58). The assay is described as follows: blockers of ABCB6-driven porphyrin uptake – K562-ABCB6 cells, flow cytometry, validation set, pilot screen (AID 588550;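 active = inhibition above the screen-wide mean plus 3 SD, about 51%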;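 note: 0% = DMSO wells and 100% = benzethonium chloride 70 µM positive control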). As to conditions: K562-ABCB6 porphyrin accumulation, 1 h, at 10 µM, stronger effect = higher value.
Assay [15] in a line: AML differentiation inducers, ER-HoxA9 marrow cells – cell-based, GFP/MAC1 double positive, flow cytometry, validation set, primary screen (AID 588685;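 active = differentiation response of at least 50%, scaled between solvent and reference control, from cells with both markers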;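 note: compound exposure lasts four days before antibody staining and flow analysis; 0% = DMSO wells and 100% = 5 µM fulvestrant positive control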). To be noted: stronger effect = higher value, normalized: vehicle 0, fulvestrant 100.

Results filed as inconclusive are left out. Active and inactive are the calls of the source. Cut-off read from the data, not from the text of the source, unless noted: active = percent of DMSO control GFP below about 86%; inactive = the rest, inconclusive results apart.

AP-2 complex subunit beta (Homo sapiens), sequence (P63010 whole entry, looked up, the tested form may be a part, one chain of several): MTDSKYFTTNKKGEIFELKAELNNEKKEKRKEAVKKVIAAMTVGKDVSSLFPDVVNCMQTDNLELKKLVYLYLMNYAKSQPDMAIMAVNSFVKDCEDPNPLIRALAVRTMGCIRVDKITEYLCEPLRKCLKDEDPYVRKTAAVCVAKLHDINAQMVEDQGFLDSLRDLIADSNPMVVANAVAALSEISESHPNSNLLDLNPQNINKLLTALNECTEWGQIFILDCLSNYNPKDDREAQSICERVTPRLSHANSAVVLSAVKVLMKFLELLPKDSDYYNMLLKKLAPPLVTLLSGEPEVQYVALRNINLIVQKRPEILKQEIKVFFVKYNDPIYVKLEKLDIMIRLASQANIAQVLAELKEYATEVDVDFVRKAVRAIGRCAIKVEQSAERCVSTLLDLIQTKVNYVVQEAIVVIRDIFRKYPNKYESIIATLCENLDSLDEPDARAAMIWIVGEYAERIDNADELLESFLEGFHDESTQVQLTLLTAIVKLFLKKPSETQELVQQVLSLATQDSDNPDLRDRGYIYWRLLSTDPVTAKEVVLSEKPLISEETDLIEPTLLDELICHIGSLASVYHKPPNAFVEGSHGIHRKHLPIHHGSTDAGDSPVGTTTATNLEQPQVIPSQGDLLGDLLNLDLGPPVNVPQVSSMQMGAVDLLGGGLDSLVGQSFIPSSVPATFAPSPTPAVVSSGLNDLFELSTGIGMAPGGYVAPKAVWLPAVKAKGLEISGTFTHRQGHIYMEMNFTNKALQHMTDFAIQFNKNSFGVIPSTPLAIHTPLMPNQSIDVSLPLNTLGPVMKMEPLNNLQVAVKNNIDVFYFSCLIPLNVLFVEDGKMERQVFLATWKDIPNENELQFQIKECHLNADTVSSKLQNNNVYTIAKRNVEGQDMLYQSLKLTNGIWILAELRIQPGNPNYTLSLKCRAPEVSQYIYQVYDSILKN
ATP-binding cassette sub-family B member 6 (Homo sapiens), sequence (Q9NP58 whole entry, looked up): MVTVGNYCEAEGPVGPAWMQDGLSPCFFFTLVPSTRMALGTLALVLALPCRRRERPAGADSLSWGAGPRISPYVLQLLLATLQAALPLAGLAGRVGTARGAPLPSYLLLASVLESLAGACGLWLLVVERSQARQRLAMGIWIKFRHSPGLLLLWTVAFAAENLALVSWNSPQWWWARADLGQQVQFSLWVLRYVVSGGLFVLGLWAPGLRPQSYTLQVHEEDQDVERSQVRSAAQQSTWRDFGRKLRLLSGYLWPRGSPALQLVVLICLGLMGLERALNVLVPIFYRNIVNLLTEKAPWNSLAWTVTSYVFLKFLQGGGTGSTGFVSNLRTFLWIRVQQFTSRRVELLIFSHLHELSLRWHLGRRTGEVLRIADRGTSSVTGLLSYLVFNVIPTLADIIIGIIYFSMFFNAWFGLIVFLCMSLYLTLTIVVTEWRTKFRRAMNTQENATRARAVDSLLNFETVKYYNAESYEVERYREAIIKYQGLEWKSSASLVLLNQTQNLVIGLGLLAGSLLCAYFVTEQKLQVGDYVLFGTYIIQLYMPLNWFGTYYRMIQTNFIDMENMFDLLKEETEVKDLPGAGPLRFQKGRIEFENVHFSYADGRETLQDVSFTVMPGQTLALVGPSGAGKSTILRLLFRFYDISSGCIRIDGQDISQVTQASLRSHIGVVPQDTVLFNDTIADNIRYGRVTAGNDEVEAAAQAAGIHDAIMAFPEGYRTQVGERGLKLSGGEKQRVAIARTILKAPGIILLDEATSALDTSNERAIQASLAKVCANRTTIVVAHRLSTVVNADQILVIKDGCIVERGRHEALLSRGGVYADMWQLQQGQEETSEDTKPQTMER
Integrin beta-1 (Homo sapiens) + Integrin alpha-4 (Homo sapiens), sequence (P05556 whole entry, looked up): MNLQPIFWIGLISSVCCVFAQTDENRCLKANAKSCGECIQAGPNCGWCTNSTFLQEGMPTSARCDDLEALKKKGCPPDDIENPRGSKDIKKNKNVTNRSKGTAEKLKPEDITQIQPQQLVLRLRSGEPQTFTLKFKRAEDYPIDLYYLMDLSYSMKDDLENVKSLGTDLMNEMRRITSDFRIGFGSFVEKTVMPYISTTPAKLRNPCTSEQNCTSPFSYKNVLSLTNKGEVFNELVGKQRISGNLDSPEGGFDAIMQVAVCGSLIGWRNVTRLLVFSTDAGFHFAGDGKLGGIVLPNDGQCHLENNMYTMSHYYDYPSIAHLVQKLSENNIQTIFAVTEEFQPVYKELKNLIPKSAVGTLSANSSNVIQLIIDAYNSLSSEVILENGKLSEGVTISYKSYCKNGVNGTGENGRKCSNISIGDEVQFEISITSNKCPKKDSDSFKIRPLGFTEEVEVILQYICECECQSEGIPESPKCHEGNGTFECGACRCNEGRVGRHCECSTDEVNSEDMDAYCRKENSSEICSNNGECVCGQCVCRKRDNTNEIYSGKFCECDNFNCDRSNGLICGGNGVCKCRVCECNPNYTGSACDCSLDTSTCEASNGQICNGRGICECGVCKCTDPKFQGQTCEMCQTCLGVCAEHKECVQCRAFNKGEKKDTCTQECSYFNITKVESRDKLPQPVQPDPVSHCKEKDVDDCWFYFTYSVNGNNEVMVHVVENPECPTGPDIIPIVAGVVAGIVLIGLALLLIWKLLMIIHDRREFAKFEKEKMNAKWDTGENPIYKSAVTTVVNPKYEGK
Integrin beta-1 (Homo sapiens) + Integrin alpha-4 (Homo sapiens), sequence (P13612 whole entry, looked up): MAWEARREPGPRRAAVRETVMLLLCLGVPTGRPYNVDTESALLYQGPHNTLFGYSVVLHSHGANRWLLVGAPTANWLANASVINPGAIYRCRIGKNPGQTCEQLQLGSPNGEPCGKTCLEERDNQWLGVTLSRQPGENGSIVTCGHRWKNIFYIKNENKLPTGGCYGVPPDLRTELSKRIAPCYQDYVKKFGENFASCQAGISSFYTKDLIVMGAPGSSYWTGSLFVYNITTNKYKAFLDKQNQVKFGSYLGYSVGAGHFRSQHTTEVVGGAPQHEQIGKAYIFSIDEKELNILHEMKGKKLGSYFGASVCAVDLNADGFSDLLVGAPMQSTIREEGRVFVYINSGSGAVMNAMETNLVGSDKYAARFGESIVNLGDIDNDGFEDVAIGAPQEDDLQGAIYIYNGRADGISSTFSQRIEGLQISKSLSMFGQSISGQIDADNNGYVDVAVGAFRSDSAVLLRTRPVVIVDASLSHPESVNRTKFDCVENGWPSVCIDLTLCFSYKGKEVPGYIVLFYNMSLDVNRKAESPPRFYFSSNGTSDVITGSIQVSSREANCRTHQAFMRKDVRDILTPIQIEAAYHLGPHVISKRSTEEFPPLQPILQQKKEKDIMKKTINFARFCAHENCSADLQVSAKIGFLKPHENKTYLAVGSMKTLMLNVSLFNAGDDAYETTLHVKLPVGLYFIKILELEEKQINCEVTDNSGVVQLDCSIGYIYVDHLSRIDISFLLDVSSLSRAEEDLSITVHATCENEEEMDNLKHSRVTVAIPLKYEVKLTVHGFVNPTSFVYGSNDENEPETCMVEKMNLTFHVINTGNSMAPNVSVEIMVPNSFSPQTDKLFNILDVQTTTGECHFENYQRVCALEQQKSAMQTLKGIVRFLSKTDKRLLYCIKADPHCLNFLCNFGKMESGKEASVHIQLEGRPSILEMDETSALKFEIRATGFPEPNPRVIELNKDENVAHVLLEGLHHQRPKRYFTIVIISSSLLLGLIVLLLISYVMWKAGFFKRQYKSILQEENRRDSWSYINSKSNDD
Beta-adrenergic receptor kinase 1 (Homo sapiens), sequence (P25098 whole entry, looked up): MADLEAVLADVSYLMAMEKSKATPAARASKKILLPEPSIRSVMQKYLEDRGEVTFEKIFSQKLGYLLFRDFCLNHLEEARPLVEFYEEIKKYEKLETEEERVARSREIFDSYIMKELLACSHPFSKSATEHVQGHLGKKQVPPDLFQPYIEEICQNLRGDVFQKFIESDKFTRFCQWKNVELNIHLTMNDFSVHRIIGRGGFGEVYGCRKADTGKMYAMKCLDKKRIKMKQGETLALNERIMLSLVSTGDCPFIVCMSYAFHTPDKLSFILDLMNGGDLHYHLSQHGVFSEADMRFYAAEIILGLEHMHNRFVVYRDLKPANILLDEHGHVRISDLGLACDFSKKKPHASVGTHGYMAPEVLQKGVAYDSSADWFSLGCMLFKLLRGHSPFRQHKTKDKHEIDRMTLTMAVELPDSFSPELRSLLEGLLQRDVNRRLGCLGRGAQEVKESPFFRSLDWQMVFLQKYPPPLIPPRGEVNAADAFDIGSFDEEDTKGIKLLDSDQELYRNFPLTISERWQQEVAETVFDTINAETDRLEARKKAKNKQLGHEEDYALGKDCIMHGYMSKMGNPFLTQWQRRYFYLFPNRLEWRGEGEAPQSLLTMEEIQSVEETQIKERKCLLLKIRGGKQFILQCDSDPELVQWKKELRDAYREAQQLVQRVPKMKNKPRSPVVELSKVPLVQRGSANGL

As usually defined, the inhibition is the change of the read-out against control, counted positive when it falls. As to `CCn1cc(C(=O)O)c(=O)c2cnc(N3CCNCC3)nc21`, in [1], the percent of DMSO control GFP was 99.1% (inactive). For the same molecule, the figures for the GFP response vs DMSO in [2] and in assay [4] were 99.9% (inactive) and 91.3% (inactive), respectively. In addition, the percent response of DMSO control in assay [3] was 104% (inactive). Moreover, the GFP response, % of DMSO in assay [5] is 99.7% (inactive). Further, the double positive events in [6] is 61%. Moreover, the vesicle binding response in [6] is 164% (inactive). Moreover, the results for the inhibition in [7], in assay [10] and in [14] were 7.22% (inactive), 32.7% (inactive) and 6% (inactive), respectively. In [8], the superoxide response (% of plate) is 85.2% (inactive). Also, the aptamer binding inhibition in [9] was 0% (inactive). The response in [11] was -7.56% (inactive). Also, in assay [12], the binding (% of control) is 99% (inactive). Also, in [13], the efflux inhibition (fraction of control) is -0.31 (inactive). In addition, the differentiation response in assay [15] was -19.6% (inactive).
On to `CC(=O)OCC(=O)[C@@]12OC3(CCCC3)O[C@@H]1C[C@H]1[C@@H]3CCC4=CC(=O)C=C[C@]4(C)[C@@]3(F)[C@@H](O)C[C@@]12C`, for which the percent of DMSO control GFP in assay [1] is 98.5% (inactive). The GFP response vs DMSO in assay [2] was 96.9% (inactive); in [4] it was 106% (inactive). Moreover, the percent response of DMSO control in assay [3] was 99.8% (inactive). The GFP response, % of DMSO in [5] was 101% (inactive). The same molecule showed a double positive events in [6] of 61.4%. Further, the vesicle binding response in [6] is 173% (inactive). The figures for the inhibition in assay [7], in assay [10] and in assay [14] were -12.4% (inactive), 26.6% (inactive) and 6% (inactive), respectively. In addition, the superoxide response (% of plate) in assay [8] is 97% (inactive). In addition, in assay [9], the aptamer binding inhibition was 2% (inactive). Moreover, the response in assay [11] was -4.26% (inactive). Besides, in assay [12], the binding (% of control) is 96.4% (inactive). Further, the efflux inhibition (fraction of control) in assay [13] was 0.9 (active). For the same molecule, the differentiation response in assay [15] is -3.43% (inactive).
Regarding `CCc1c(C)c2ccc(OCC(=O)OC(C)C)c(C)c2oc1=O`, in [1], the percent of DMSO control GFP was 98.1% (inactive). For the same molecule, the GFP response vs DMSO was 96.9% (inactive) in assay [2] and 89.3% (inactive) in assay [4]. Besides, in [3], the percent response of DMSO control is 93% (inactive). The GFP response, % of DMSO in assay [5] is 88.5% (inactive). In assay [6], this molecule registered a double positive events of 57.1%. In addition, in assay [6], the vesicle binding response was 142% (inactive). The inhibition is 7.22% (inactive) in assay [7], 19.5% (inactive) in assay [10] and 8% (inactive) in assay [14]. The superoxide response (% of plate) in assay [8] is 101% (inactive). Also, in assay [9], the aptamer binding inhibition is -3% (inactive). The response in assay [11] was 3.44% (inactive). The binding (% of control) in assay [12] is 101% (inactive). Also, the efflux inhibition (fraction of control) in assay [13] is 0.29 (inactive). For the same molecule, in [15], the differentiation response is -18% (inactive).
Take `c1cc2c(cc1C1CCCCC1)c1c3n2CCN=C3CCC1`: the percent of DMSO control GFP in assay [1] was 98.1% (inactive). For the same molecule, the GFP response vs DMSO is 107% (inactive) in assay [2] and 99.4% (inactive) in [4]. For the same molecule, in [3], the percent response of DMSO control is 99.8% (inactive). In [5], the GFP response, % of DMSO is 93.1% (inactive). In assay [6], this molecule gave a double positive events of 57.1%. For the same molecule, in assay [6], the vesicle binding response is 224% (inactive). Further, the inhibition is -9.57% (inactive) in [7], -7.03% (inactive) in assay [10] and -1% (inactive) in [14]. In [8], the superoxide response (% of plate) was 98.8% (inactive). The aptamer binding inhibition in assay [9] is -9% (inactive). The response in [11] is -0.63% (inactive). Also, in [12], the binding (% of control) is 114% (inactive). In addition, the efflux inhibition (fraction of control) in assay [13] is 0.03 (inactive). Besides, the differentiation response in [15] is -9.89% (inactive).
Consider `CO/N=C(\C(=O)N[C@@H]1C(=O)N2C(C(=O)O)=C(COC(C)=O)CS[C@H]12)c1csc(N)n1` (stereo in doubt), for which the percent of DMSO control GFP in [1] is 95.8% (inactive). Further, the GFP response vs DMSO in [2] is 99.9% (inactive); in [4], 90.3% (inactive). In addition, in assay [3], the percent response of DMSO control was 94.9% (inactive). The GFP response, % of DMSO in assay [5] was 93.4% (inactive). This molecule showed a double positive events in [6] of 61.1%. Further, in [6], the vesicle binding response was 224% (inactive). Also, the values for the inhibition in assay [7], in [10] and in assay [14] were 5.36% (inactive), 2.47% (inactive) and 11% (inactive), respectively. The superoxide response (% of plate) in assay [8] is 93.9% (inactive). The aptamer binding inhibition in assay [9] is 3% (inactive). For the same molecule, in [11], the response was -3.75% (inactive). Also, in [12], the binding (% of control) is 97.5% (inactive). The efflux inhibition (fraction of control) in assay [13] was -0.09 (inactive). Further, the differentiation response in assay [15] was 6.26% (inactive).
